Like-named read-outs stand apart in the source and are kept apart here.

Drawing on publication PMC11062922 (Nature Chemical Biology, 2023), this text covers potency estimated from few doses for 3 molecules.

For assay [1], the system named is AAK1. Further details: species or system human, MV4-11 + K-562 + COLO205 + SK-N-BE2 + OVCAR-8. The note with it: read-out: apparent Kd, n = 1.
For assay [2], the system named is CSNK2A1;CSNK2A3. Further details: species or system human, MV4-11 + K-562 + COLO205 + SK-N-BE2 + OVCAR-8. The note with it: read-out: apparent Kd, n = 1.
Assay [3] concerns FLT4. Further details: species or system human, MV4-11 + K-562 + COLO205 + SK-N-BE2 + OVCAR-8. The following applies: read-out: apparent Kd, n = 1.
In assay [4] the test system is GAK. Further details: species or system human, MV4-11 + K-562 + COLO205 + SK-N-BE2 + OVCAR-8. The following applies: read-out: apparent Kd, n = 1.
Assay [5] has as its system GSK3A. Further details: species or system human, MV4-11 + K-562 + COLO205 + SK-N-BE2 + OVCAR-8. The following applies: read-out: apparent Kd, n = 1.
Assay [6] has as its system GSK3B. Further details: species or system human, MV4-11 + K-562 + COLO205 + SK-N-BE2 + OVCAR-8. The note with it: read-out: apparent Kd, n = 1.
For assay [7], the system named is PAK4. Further details: species or system human, MV4-11 + K-562 + COLO205 + SK-N-BE2 + OVCAR-8. The following applies: read-out: apparent Kd, n = 1.
For assay [8], the system named is PKN1. Further details: species or system human, MV4-11 + K-562 + COLO205 + SK-N-BE2 + OVCAR-8. The note with it: read-out: apparent Kd, compound concentrations: 100 nM and 1000 nM (sheet 'Samples'), n = 1.
For assay [9], the system named is PRKAG1. Further details: species or system human, MV4-11 + K-562 + COLO205 + SK-N-BE2 + OVCAR-8. The following applies: read-out: apparent Kd, n = 1.
In assay [10] the target is Q6ZSR9 (human, UniProt Q6ZSR9). Further details: species or system MV4-11 + K-562 + COLO205 + SK-N-BE2 + OVCAR-8. The note with it: read-out: apparent Kd, n = 1.
Assay [11] has as its system RET. Further details: species or system human, MV4-11 + K-562 + COLO205 + SK-N-BE2 + OVCAR-8. The following applies: read-out: apparent Kd, n = 1.
In assay [12] the test system is SIK2. Further details: species or system human, MV4-11 + K-562 + COLO205 + SK-N-BE2 + OVCAR-8. The note with it: read-out: apparent Kd, n = 1.
The test system of assay [13] is BMP2K. Further details: species or system human, MV4-11 + K-562 + COLO205 + SK-N-BE2 + OVCAR-8. The note with it: read-out: apparent Kd, n = 1.
Assay [14] concerns CLK1. Further details: species or system human, MV4-11 + K-562 + COLO205 + SK-N-BE2 + OVCAR-8. The note with it: read-out: apparent Kd; compound concentrations:100 nM and 1000 nM (sheet 'Samples'); n = 1.
The test system of assay [15] is CSNK2A2. Further details: species or system human, MV4-11 + K-562 + COLO205 + SK-N-BE2 + OVCAR-8. The note with it: read-out: apparent Kd, n = 1.
The subject of assay [16] is PKN3. Further details: species or system human, MV4-11 + K-562 + COLO205 + SK-N-BE2 + OVCAR-8. The note with it: read-out: apparent Kd, n = 1.
Assay [17] deals with MELK. Further details: species or system human, MV4-11 + K-562 + COLO205 + SK-N-BE2 + OVCAR-8. The note with it: read-out: apparent Kd; compound concentrations: 100 nM and 1000 nM (sheet 'Samples'), CATDS: 1.3446305906565099E-2; n = 1.
For assay [18], the system named is NUAK1. Further details: species or system human, MV4-11 + K-562 + COLO205 + SK-N-BE2 + OVCAR-8. The note with it: read-out: apparent Kd; compound concentrations: 100 nM and 1000 nM (sheet 'Samples'), CATDS: 0.191214314920645; n = 1.
The mark [19] stands for this setting: compound concentrations:100 nM and 1000 nM (sheet 'Samples').

Q6ZSR9, sequence (Q6ZSR9 whole entry, looked up): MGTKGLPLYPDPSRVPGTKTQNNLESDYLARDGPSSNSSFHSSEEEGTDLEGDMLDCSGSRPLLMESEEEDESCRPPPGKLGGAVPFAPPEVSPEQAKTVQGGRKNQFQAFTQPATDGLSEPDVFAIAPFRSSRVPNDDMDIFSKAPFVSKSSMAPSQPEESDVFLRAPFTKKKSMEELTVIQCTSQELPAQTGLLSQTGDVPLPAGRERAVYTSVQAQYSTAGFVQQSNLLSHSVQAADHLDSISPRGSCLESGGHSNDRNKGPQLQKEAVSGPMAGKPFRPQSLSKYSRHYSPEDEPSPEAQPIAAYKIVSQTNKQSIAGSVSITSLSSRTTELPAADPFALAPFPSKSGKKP

Consider `Cc1ccccc1-n1ncc(C(=O)c2ccccc2)c1N` [RO1151248-000], for which the potency estimated from few doses in assay [1] (compound concentrations: 100 nM and 1000 nM (sheet 'Samples'), CATDS: 2.38860019962077E-2) was 914 nM; in assay [2] (compound concentrations: 100 nM and 1000 nM (sheet 'Samples'), CATDS: 1.72589051675766E-2), 2250 nM; in [3] (compound concentrations: 100 nM and 1000 nM (sheet 'Samples'), CATDS: 1.8880298651143101E-2) it was 1670 nM; in [4] (compound concentrations: 100 nM and 1000 nM (sheet 'Samples'), CATDS: 3.2430470905267197E-2), 506 nM; in assay [5] (compound concentrations: 100 nM and 1000 nM (sheet 'Samples'), CATDS: 2.9908240641474598E-2), 584 nM; in assay [6] (compound concentrations: 100 nM and 1000 nM (sheet 'Samples'), CATDS: 2.52342080828949E-2), 813 nM. For the same molecule, the potency estimated from few doses was 1110 nM in [7] (compound concentrations: 100 nM and 1000 nM (sheet 'Samples'), CATDS: 2.19543905026186E-2); 2350 nM in assay [8] (CATDS: 1.7045557740064301E-2); 809 nM in assay [9] (compound concentrations: 100 nM and 1000 nM (sheet 'Samples'), CATDS: 2.5293867995276598E-2); 967 nM in [10] (compound concentrations: 100 nM and 1000 nM (sheet 'Samples'), CATDS: 2.32948628287949E-2); 1090 nM in assay [11] (compound concentrations: 100 nM and 1000 nM (sheet 'Samples'), CATDS: 2.2142525707208802E-2); 897 nM in assay [12] (compound concentrations: 100 nM and 1000 nM (sheet 'Samples'), CATDS: 2.40988460516664E-2).

For the molecule `CC(=O)N[C@@H](Cc1ccc(OP(=O)(O)O)cc1)C(=O)N[C@H]1CCC(=O)N2CCC[C@@H](C(=O)NCc3ccc(Cl)cc3)N2C1=O` [RO0325308-000], the potency estimated from few doses was 737 nM in assay [1] (setting [19]); 1480 nM in [13] (setting [19]); 60.4 nM in [14]; 1430 nM in assay [2] (setting [19]); 1780 nM in assay [15] (setting [19]); 28.4 nM in [3] (setting [19]). For the same molecule, the potency estimated from few doses in assay [4] (setting [19]) is 59.4 nM; in [5] (setting [19]), 59 nM; in [6] (setting [19]), 60.7 nM; in [7] (setting [19]), 1170 nM; in assay [16] (setting [19]), 152 nM; in assay [9] (setting [19]) it was 523 nM. The potency estimated from few doses in assay [10] (setting [19]) was 1030 nM; in assay [11] (setting [19]), 876 nM; in assay [12] (setting [19]), 943 nM.

For the molecule `O=C(O)C(F)(F)F.O=C(O)C(F)(F)F.O=c1[nH]ccc2nc(N[C@@H]3CCCNC3)nc(Nc3ccc(S(=O)(=O)N4CCOCC4)cc3)c12.O=c1[nH]ccc2nc(N[C@@H]3CCCNC3)nc(Nc3ccc(S(=O)(=O)N4CCOCC4)cc3)c12` [GSK2177277A], the potency estimated from few doses in [1] (compound concentrations: 100 nM and 1000 nM (sheet 'Samples'), CATDS: 1.8142496176493599E-2) is 64.1 nM; in assay [13] (compound concentrations: 100 nM and 1000 nM (sheet 'Samples'), CATDS: 3.1293832570600401E-2), 23.6 nM; in [2] (compound concentrations: 100 nM and 1000 nM (sheet 'Samples'), CATDS: 9.7881749935300605E-3), 292 nM; in assay [15] (compound concentrations: 100 nM and 1000 nM (sheet 'Samples'), CATDS: 1.40967137709553E-2), 111 nM; in assay [3] (compound concentrations: 100 nM and 1000 nM (sheet 'Samples'), CATDS: 8.0407033957096193E-3) it was 563 nM; in assay [4] (compound concentrations: 100 nM and 1000 nM (sheet 'Samples'), CATDS: 7.9677595893025404E-3) it was 583 nM. For the same molecule, the potency estimated from few doses in [5] (compound concentrations: 100 nM and 1000 nM (sheet 'Samples'), CATDS: 2.6961640495366201E-2) is 30.4 nM; in assay [6] (compound concentrations: 100 nM and 1000 nM (sheet 'Samples'), CATDS: 2.05762593754709E-2) it was 49.8 nM; in [17], 125 nM; in assay [18], 2.02 nM; in assay [7] (compound concentrations: 100 nM and 1000 nM (sheet 'Samples'), CATDS: 1.6910585220633E-2), 74.2 nM; in assay [8] (CATDS: 1.2984656701456401E-2), 136 nM. The potency estimated from few doses is 1090 nM in assay [16] (compound concentrations: 100 nM and 1000 nM (sheet 'Samples'), CATDS: 6.8634871166861197E-3); 68.8 nM in assay [9] (compound concentrations: 100 nM and 1000 nM (sheet 'Samples'), CATDS: 1.7529215817932601E-2); 78.7 nM in assay [10] (compound concentrations: 100 nM and 1000 nM (sheet 'Samples'), CATDS: 1.64498976329738E-2); 27.8 nM in assay [11] (compound concentrations: 100 nM and 1000 nM (sheet 'Samples'), CATDS: 2.8395704553292499E-2); 60.1 nM in assay [12] (compound concentrations: 100 nM and 1000 nM (sheet 'Samples'), CATDS: 1.8714442667333402E-2).
